TGFb SMAD3 inh: blocks TGF-b signaling. HepG2 CAGA-GFP TGF-b/SMAD3 reporter, GFP fluorescence, 18 h; TGF-beta stimulated, 500 pg/mL final. Potency, µM (top dose mostly 46.1 µM), most hits filed as inhibitors. hit rate 1.2% among 410,000; also: nearly all actives have a fitted effect of over 65% in size
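Cell-based qHTS in HEPG2 carrying a CAGA-GFP Smad reporter; compounds added before 500 pg/mL final TGF-beta, 18 h incubation at 37 degrees C, GFP fluorescence quantified per cell by imaging cytometry.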
DT40 TDP1 no CPT: qHTS for Inhibitors of human tyrosyl-DNA phosphodiesterase 1 (TDP1): qHTS in cells in absence of CPT. DT40 Tdp1-/- hTDP1 cells, no CPT, ATP luminescence, 48 h. Potency, µM (series often up to 46.2 µM), most hits filed as inhibitors. hit rate 15% among 420,000. AID 686978, 2013; also: nearly all actives have a fitted effect of over 55% in size
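Growth of hTDP1-complemented DT40 Tdp1-knockout cells is measured by ATP luminescence after at least 48 hr compound exposure at 37 °C, with DMSO substituting for the 20 nM CPT used in the parallel screen.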
HepG2 viability: counter-screen for TGF-b inhibitors: cytotoxicity in HepG2 cells | hit rate 0.76% among 410,000 | AID 588856 | Potency, µM (series often up to 46.1 µM), actives largely listed as cytotoxic | HepG2 CAGA-GFP viability, ATP luminescence, 18 h
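HepG2 CAGA-GFP cells (1000/well, DMEM with 1% FBS) received compound, then TGF-beta at 500 pg/mL final, and were incubated 18 hours at 37 degrees C. Viability was read by CellTiter-Glo luminescence. Media-only wells were set as complete cell-killing and DMSO as no toxicity.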
ATXN viability: viability counter-screen for ATXN expression inhibitors. S2 cells (HEK-293 line with an ATXN2-luciferase reporter) viability, CellTiter-Fluor protease fluorescence, 24 h. Potency, µM (titrated, usually from 56.7 µM), actives largely listed as cytotoxic. hit rate 0.49% among 400,000; also: nearly all actives have a fitted effect of over 40% in size
TDP1 cell CPT: DT40-hTDP1 cell growth loss with CPT; chicken DT40 Tdp1-/-;hTDP1 cells + 20 nM CPT, ATP luminescence, 48 h; Potency, µM (titrated, usually from 46.2 µM), actives largely listed as inhibitors; hit rate 12% among 420,000; AID 686979; also: nearly all actives have a fitted effect of over 55% in size
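Chicken DT40 Tdp1-/- cells complemented with human TDP1, 400 cells/well, exposed to compounds plus 20 nM camptothecin for at least 48 h at 37 C; viability read as ATP content by CellTiter-Glo luminescence.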
ATXN2 expr inh: reduces ATXN2 reporter expression in HEK-293 cells; Potency, µM (series often up to 57 µM), usual class: inhibitors; HEK-293 ATXN2-luciferase reporter, luminescence, 24 h; hit rate 0.72% among 360,000; also: nearly all actives have a fitted effect of over 55% in size
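qHTS (up to 57 uM final) was run with 24 h compound exposure of reporter cells at 37 °C. Each well was multiplexed: SteadyGlo luminescence measured ATXN2-luciferase expression after a fluorogenic Gly-Phe-AFC viability readout (25 uM final).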
Hits are given with their value. Sampled rows, rich in hits. Any-hit rate of the full collection: about 17%. Calls follow the shape of the dose curve; as a rule, active = well fitted curve in the direction sought with a large enough effect; inconclusive = small, poorly fitted or top-dose-only effect, or another doubt; inactive = no such curve, though single readings can be large; an effect the other way counts as inactive or inconclusive.

For CC(=O)c1cccc(-c2ccnc3c2CC(C(=O)NCC2CCOCC2)O3)c1 (stereo unspecified) the results were TGFb SMAD3 inh inactive, DT40 TDP1 no CPT 2.9µM, HepG2 viability inactive, ATXN viability inconclusive, TDP1 cell CPT 3.7µM and ATXN2 expr inh inactive.
For CCCC(=O)N1CCCC(c2cc(C(=O)Nc3ccc4c(c3)OCO4)no2)C1 (stereo unspecified) the results were TGFb SMAD3 inh inactive, DT40 TDP1 no CPT inactive, HepG2 viability inactive, ATXN viability inactive, TDP1 cell CPT inactive and ATXN2 expr inh inactive.
COc1ccc(N2CC(C(=O)N3CCC4(CC3)CC(=O)c3ccccc3O4)CC2=O)cc1 (stereo unspecified) was read as TGFb SMAD3 inh inactive, DT40 TDP1 no CPT inconclusive, HepG2 viability inactive, ATXN viability inconclusive, TDP1 cell CPT inconclusive and ATXN2 expr inh inactive.
Screening Cc1cccc(C)c1NC(=O)C(CCc1ccccc1)n1c(=O)c(-c2cc3ccccc3[nH]2)nc2ccccc21 (stereo unspecified) returned DT40 TDP1 no CPT 6.51µM and TDP1 cell CPT 7.31µM.
For COc1ccc(-n2c(SC3CCOC3=O)nc3ccccc3c2=O)cc1Cl (stereo unspecified) the results were TGFb SMAD3 inh inactive, DT40 TDP1 no CPT inconclusive, HepG2 viability inactive, ATXN viability inactive and TDP1 cell CPT 13µM.
`COc1ccc(NC(=O)N2CCN(S(C)(=O)=O)CC2)cc1` gave TGFb SMAD3 inh inactive, DT40 TDP1 no CPT inconclusive, HepG2 viability inactive, ATXN viability inactive, TDP1 cell CPT 23µM and ATXN2 expr inh inactive.
Screening CCOC(=O)/C(C#N)=C/c1cc(C)n(-c2ccc(C)cc2)c1C returned TGFb SMAD3 inh inactive, DT40 TDP1 no CPT 18µM, HepG2 viability inactive, ATXN viability inactive, TDP1 cell CPT 18µM and ATXN2 expr inh inactive.
`COC(=O)[C@H](CCSC)NC(=O)N1CCN(c2cccc(C(F)(F)F)c2)CC1` gave TGFb SMAD3 inh inactive, DT40 TDP1 no CPT inactive, HepG2 viability inactive, ATXN viability inactive, TDP1 cell CPT inactive and ATXN2 expr inh inactive.
O=C(NNC(=O)c1ccc(F)cc1)c1ccncc1 was read as TGFb SMAD3 inh inactive, DT40 TDP1 no CPT inactive, HepG2 viability inactive, ATXN viability inactive and TDP1 cell CPT inactive.
For Fc1ccc(C(CCNCc2ccccn2)c2ccc(Cl)cc2)cc1 (stereo unspecified) the results were TGFb SMAD3 inh inconclusive, DT40 TDP1 no CPT 18µM, HepG2 viability 13µM, ATXN viability inactive, TDP1 cell CPT inconclusive and ATXN2 expr inh inactive.
Screening CC(=NNC(=S)N(Cc1ccccn1)Cc1ccccn1)c1cnccn1 returned TGFb SMAD3 inh inconclusive, DT40 TDP1 no CPT 0.82µM, HepG2 viability inactive, ATXN viability inconclusive, TDP1 cell CPT 0.58µM and ATXN2 expr inh 1.3µM.
Screening Nc1nc(SCC(=O)Nc2cc(Cl)c(Cl)cc2Cl)n[nH]1 returned TGFb SMAD3 inh inactive, DT40 TDP1 no CPT inconclusive, HepG2 viability inactive, ATXN viability inactive, TDP1 cell CPT inactive and ATXN2 expr inh inactive.
`N=c1ncn(CC(O)CO)c2nc(N3CCOCC3)[nH]c12` (stereo unspecified) gave TGFb SMAD3 inh inactive, DT40 TDP1 no CPT inactive, HepG2 viability inactive, ATXN viability inactive, TDP1 cell CPT inactive and ATXN2 expr inh inactive.
For COc1ccc(C(=O)CC(=O)C(=O)Nc2ccc(C)c(Cl)c2)cc1 the results were TGFb SMAD3 inh inactive, DT40 TDP1 no CPT 16µM, HepG2 viability inactive, ATXN viability inactive, TDP1 cell CPT inconclusive and ATXN2 expr inh inactive.
For CCc1ccc(NC(=O)CN2C(=O)C3(SCC(=O)N3c3ccccc3)c3ccccc32)cc1 (stereo unspecified) the results were TGFb SMAD3 inh inactive, DT40 TDP1 no CPT inconclusive, HepG2 viability inactive, ATXN viability inactive, TDP1 cell CPT 20.6µM and ATXN2 expr inh inactive.
C/C(=N/NC(=O)c1cccs1)c1ccco1 was read as TGFb SMAD3 inh inconclusive, DT40 TDP1 no CPT inactive, HepG2 viability inactive, ATXN viability inactive, TDP1 cell CPT inactive and ATXN2 expr inh inactive.
`CCOc1ccc(S(=O)(=O)NCc2ccncc2)cc1` gave TGFb SMAD3 inh inconclusive, DT40 TDP1 no CPT 0.52µM, HepG2 viability inactive, ATXN viability inactive, TDP1 cell CPT 0.46µM and ATXN2 expr inh inactive.
`O=C(CN1CCCC1)Nc1c2c(nc3ccccc13)N(Cc1ccccc1)CC2` gave TGFb SMAD3 inh inactive, DT40 TDP1 no CPT inactive, HepG2 viability inactive, ATXN viability inactive, TDP1 cell CPT 20.6µM and ATXN2 expr inh inactive.
COc1cc(CNC(C)(C)CO)ccc1OCC(=O)NC(C)(C)C was read as TGFb SMAD3 inh inactive, DT40 TDP1 no CPT inactive, HepG2 viability inactive, ATXN viability inconclusive, TDP1 cell CPT inactive and ATXN2 expr inh inactive.
CCn1c(C(=O)NCc2ccccc2OC)cc2sccc21 was read as TGFb SMAD3 inh inactive, DT40 TDP1 no CPT inconclusive, HepG2 viability inactive, ATXN viability inconclusive, TDP1 cell CPT inconclusive and ATXN2 expr inh inactive.
Screening COC(=O)c1ccc(C(=O)OC)c(NC(=O)Cc2cccs2)c1 returned TGFb SMAD3 inh inactive, DT40 TDP1 no CPT inactive, HepG2 viability inactive and TDP1 cell CPT inactive.
`CC(C)(C)NC(=O)C(c1ccc(F)cc1)N(Cc1cccs1)C(=O)c1ccc(CN2CCOCC2)o1` (stereo unspecified) gave TGFb SMAD3 inh inactive, DT40 TDP1 no CPT inconclusive, HepG2 viability inactive, ATXN viability inactive, TDP1 cell CPT inactive and ATXN2 expr inh inactive.
CN(C(=O)c1cccc(NC(=O)Cc2ccc(NC(=O)C3CCN(C(=O)CCc4ccccc4)CC3)cc2)c1)C1CC1 was read as TGFb SMAD3 inh inconclusive, DT40 TDP1 no CPT 10µM, HepG2 viability inactive, ATXN viability inactive, TDP1 cell CPT 16µM and ATXN2 expr inh inactive.
`O=C(NNC1=Nc2ccccc2SC1)c1ccc(Cl)cc1` gave TGFb SMAD3 inh inactive, DT40 TDP1 no CPT 12µM, HepG2 viability inactive, ATXN viability inconclusive, TDP1 cell CPT 6.5µM and ATXN2 expr inh 14µM.
`Nc1nc(N)nc(-c2cccc([N+](=O)[O-])c2)n1` gave TGFb SMAD3 inh inactive, DT40 TDP1 no CPT inconclusive, HepG2 viability inactive, ATXN viability inactive, TDP1 cell CPT inactive and ATXN2 expr inh inactive.
CC(C)(C)c1ccc(NC(=O)N2CCCN(c3ccc([N+](=O)[O-])cn3)CC2)cc1 was read as TGFb SMAD3 inh inactive, DT40 TDP1 no CPT 26µM, HepG2 viability inactive, ATXN viability inactive, TDP1 cell CPT inconclusive and ATXN2 expr inh inactive.
COc1ccccc1CN1CCN(C(CC(C)C)c2nnnn2Cc2cccs2)CC1 (stereo unspecified) was read as TGFb SMAD3 inh inactive, DT40 TDP1 no CPT inconclusive, HepG2 viability inactive, ATXN viability inconclusive, TDP1 cell CPT 18µM and ATXN2 expr inh inactive.
For COc1cc(C2c3c(oc4ccccc4c3=O)C(=O)N2c2nnc(C(C)C)s2)cc(OC)c1OC (stereo unspecified) the results were TGFb SMAD3 inh inactive, DT40 TDP1 no CPT inactive, HepG2 viability inactive, ATXN viability inactive, TDP1 cell CPT inactive and ATXN2 expr inh inactive.

Screening data as filed in PubChem.
